Reference: PMC10668032, “Altered binding affinity of SIX1-Q177R correlates with enhanced WNT5A and WNT pathway effector expression in Wilms tumor”
Whole data set: some 33,000 sequences, median “e-score” near -0.05, cut for the highest 2% near 0.38. The list comes from a sample in which the highest values are over-represented; it also holds similar and randomly drawn sequences.

These sequences were tested against T1, SIX1-Q177R homeodomain (human, UniProt Q15475 108-198, Q177R) (assay: universal protein binding microarray; Universal all-10-mer PBM (8x60K, AMADID 030236), 300 nM GST-tagged protein, Alexa Fluor 488 anti-GST; buffer, salt, pH and temperature not stated (as in Berger); high values mean tight binding). Details: protein: ivt; tags: N-terminal GST; dsDNA, one strand shown.
T1 sequence: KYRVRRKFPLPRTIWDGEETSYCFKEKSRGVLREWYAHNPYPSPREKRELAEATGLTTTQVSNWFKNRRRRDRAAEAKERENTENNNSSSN
Outline: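 Duplicate protein binding microarrays (universal 'all 10-mer', 8×60K format) were incubated with GST-tagged homeodomains at 300 nM final concentration. Binding was quantified as 8-mer E-scores with the Universal PBM Analysis Suite.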

**Q.** How did the binding signal turn out when GAGACCCC was run?
**A.** 0.225 ± 0.0263 E-score

**Q.** With ATAACTCC as the sequence, how does the binding signal read?
**A.** 0.181 ± 0.0433 E-score

**Q.** How did the binding signal turn out when GAGTGTAC was run?
**A.** 0.419 ± 0.00767 E-score

**Q.** For AACAAGTG, which binding signal is on record?
**A.** 0.172 ± 0.00772 E-score

**Q.** For ACACAGAT, which binding signal is on record?
**A.** 0.167 ± 0.0587 E-score

**Q.** Which binding signal does the source give for AAGGGGTC here?
**A.** 0.17 ± 0.00583 E-score

**Q.** Which binding signal does the source give for ACTCCACT here?
**A.** 0.263 ± 0.0258 E-score

**Q.** Which binding signal does the source give for GAGATACC here?
**A.** 0.225 ± 0.0222 E-score

**Q.** TACCGACA was tested. Which binding signal did it give?
**A.** 0.166 ± 0.00446 E-score

**Q.** Which binding signal does the source give for ACACGAGC here?
**A.** 0.3292 ± 0.0011 E-score

**Q.** For TAGTGTGA, which binding signal is on record?
**A.** 0.258 ± 0.0135 E-score

**Q.** Which binding signal does the source give for CACCCCCG here?
**A.** 0.325 ± 0.0496 E-score

**Q.** Which binding signal does the source give for GTTCCGGA here?
**A.** 0.175 ± 0.0199 E-score

**Q.** How did the binding signal turn out when CACGAAAA was run?
**A.** 0.157 ± 0.0159 E-score

**Q.** AAGGGATC was tested. Which binding signal did it give?
**A.** 0.194 ± 0.0447 E-score

**Q.** With GCCCCGCC as the sequence, how does the binding signal read?
**A.** 0.175 ± 0.055 E-score

**Q.** How did the binding signal turn out when TACACTGA was run?
**A.** 0.394 ± 0.0104 E-score

**Q.** How did the binding signal turn out when GTATCCGA was run?
**A.** 0.312 ± 0.0026 E-score

**Q.** Which binding signal does the source give for GGCGTACA here?
**A.** 0.283 ± 0.0225 E-score

**Q.** For GTACGCTA, which binding signal is on record?
**A.** 0.153 ± 0.0129 E-score

**Q.** ACACTGGG was tested. Which binding signal did it give?
**A.** 0.412 ± 0.0164 E-score

**Q.** How did the binding signal turn out when ACACACTG was run?
**A.** 0.248 ± 0.0191 E-score

**Q.** CTAGTACA was tested. Which binding signal did it give?
**A.** 0.245 ± 0.0089 E-score

**Q.** Which binding signal does the source give for CACCCTGC here?
**A.** 0.293 ± 0.0291 E-score

**Q.** For AAGTGTGA, which binding signal is on record?
**A.** 0.188 ± 0.0231 E-score

**Q.** How did the binding signal turn out when ACACATAT was run?
**A.** 0.239 ± 0.0295 E-score

**Q.** CACGCAAA was tested. Which binding signal did it give?
**A.** 0.251 ± 0.0233 E-score

**Q.** How did the binding signal turn out when CACCAACG was run?
**A.** 0.335 ± 0.0249 E-score

**Q.** For GTATCACA, which binding signal is on record?
**A.** 0.3 ± 0.034 E-score

**Q.** For GTGTCCTA, which binding signal is on record?
**A.** 0.4 ± 0.0124 E-score

**Q.** With GCGTAACA as the sequence, how does the binding signal read?
**A.** 0.199 ± 0.0107 E-score

**Q.** CTGGAAAC was tested. Which binding signal did it give?
**A.** 0.178 ± 0.0277 E-score

**Q.** For ATACGCCA, which binding signal is on record?
**A.** 0.151 ± 0.00585 E-score

**Q.** With ACACCATC as the sequence, how does the binding signal read?
**A.** 0.4671 ± 0.000891 E-score

**Q.** Which binding signal does the source give for ACTCCAGG here?
**A.** 0.228 ± 0.00384 E-score

**Q.** Which binding signal does the source give for CGGGTGGA here?
**A.** 0.173 ± 0.033 E-score

**Q.** How did the binding signal turn out when CACCGCCA was run?
**A.** 0.291 ± 0.0119 E-score

**Q.** Which binding signal does the source give for CCTACCCC here?
**A.** 0.227 ± 0.00219 E-score

**Q.** For AACACCTA, which binding signal is on record?
**A.** 0.444 ± 0.00846 E-score

**Q.** CCGACCGG was tested. Which binding signal did it give?
**A.** 0.172 ± 0.0141 E-score

**Q.** With GTGGAGTA as the sequence, how does the binding signal read?
**A.** 0.29 ± 0.0112 E-score

**Q.** GATAACCC was tested. Which binding signal did it give?
**A.** 0.19 ± 0.0215 E-score

**Q.** CCAGCTGG was tested. Which binding signal did it give?
**A.** 0.263 ± 0.0674 E-score

**Q.** With CCCCCGAG as the sequence, how does the binding signal read?
**A.** 0.188 ± 0.0196 E-score

**Q.** How did the binding signal turn out when GCCCACAC was run?
**A.** 0.255 ± 0.0252 E-score

**Q.** For AACGTGTA, which binding signal is on record?
**A.** 0.353 ± 0.0523 E-score

**Q.** For CACCCGGG, which binding signal is on record?
**A.** 0.327 ± 0.0154 E-score

**Q.** GTGTGCTA was tested. Which binding signal did it give?
**A.** 0.321 ± 0.0179 E-score

**Q.** For AAAGACAC, which binding signal is on record?
**A.** 0.425 ± 0.0124 E-score

**Q.** With CGAACCCC as the sequence, how does the binding signal read?
**A.** 0.238 ± 0.0417 E-score

**Q.** How did the binding signal turn out when GAGGTACA was run?
**A.** 0.252 ± 0.0061 E-score

**Q.** How did the binding signal turn out when CCCGGTCG was run?
**A.** 0.212 ± 0.00566 E-score

**Q.** For GATGATAC, which binding signal is on record?
**A.** 0.242 ± 0.0302 E-score

**Q.** With CACTTGAC as the sequence, how does the binding signal read?
**A.** 0.258 ± 0.0158 E-score

**Q.** With CGGATAAC as the sequence, how does the binding signal read?
**A.** 0.213 ± 0.00738 E-score

**Q.** For GGGTGCAC, which binding signal is on record?
**A.** 0.28 ± 0.022 E-score

**Q.** AGTACACG was tested. Which binding signal did it give?
**A.** 0.4259 ± 0.00113 E-score

**Q.** Which binding signal does the source give for AGTATCAG here?
**A.** 0.266 ± 0.0112 E-score

**Q.** How did the binding signal turn out when GACTCCAC was run?
**A.** 0.211 ± 0.00527 E-score

**Q.** CCCGGGTC was tested. Which binding signal did it give?
**A.** 0.335 ± 0.0417 E-score

**Q.** ACAACACC was tested. Which binding signal did it give?
**A.** 0.455 ± 0.00357 E-score

**Q.** CACACCAA was tested. Which binding signal did it give?
**A.** 0.38 ± 0.0115 E-score

**Q.** With GGTGTGTA as the sequence, how does the binding signal read?
**A.** 0.411 ± 0.0106 E-score

**Q.** GTCGTGCA was tested. Which binding signal did it give?
**A.** 0.181 ± 0.0113 E-score

**Q.** CCGAATAC was tested. Which binding signal did it give?
**A.** 0.163 ± 0.00356 E-score

**Q.** For GCGATCCC, which binding signal is on record?
**A.** 0.182 ± 0.0137 E-score

**Q.** With TGTGAACA as the sequence, how does the binding signal read?
**A.** 0.327 ± 0.0228 E-score

**Q.** How did the binding signal turn out when GGAGCACC was run?
**A.** 0.268 ± 0.0396 E-score

**Q.** Which binding signal does the source give for GGGGACAC here?
**A.** 0.41 ± 0.0266 E-score

**Q.** How did the binding signal turn out when CGGGTCTC was run?
**A.** 0.207 ± 0.0182 E-score

**Q.** How did the binding signal turn out when CCGAGCAC was run?
**A.** 0.178 ± 0.0032 E-score

**Q.** Which binding signal does the source give for CTCAGCAC here?
**A.** 0.185 ± 0.0185 E-score

**Q.** How did the binding signal turn out when CACTGAGG was run?
**A.** 0.227 ± 0.0197 E-score

**Q.** For ACGTGTGC, which binding signal is on record?
**A.** 0.16 ± 0.0249 E-score

**Q.** How did the binding signal turn out when CCCTACCC was run?
**A.** 0.185 ± 0.00683 E-score

**Q.** CCTCAACA was tested. Which binding signal did it give?
**A.** 0.204 ± 0.0178 E-score

**Q.** Which binding signal does the source give for GATACCCC here?
**A.** 0.419 ± 0.00493 E-score

**Q.** For GGCACCGA, which binding signal is on record?
**A.** 0.175 ± 0.0275 E-score

**Q.** With GTAGTGAC as the sequence, how does the binding signal read?
**A.** 0.26 ± 0.0183 E-score

**Q.** CCCCTACC was tested. Which binding signal did it give?
**A.** 0.237 ± 0.0383 E-score

**Q.** For AGTGTCTA, which binding signal is on record?
**A.** 0.3723 ± 0.00362 E-score

**Q.** Which binding signal does the source give for ACTAAAAC here?
**A.** 0.168 ± 0.0313 E-score

**Q.** For GCTTAACA, which binding signal is on record?
**A.** 0.171 ± 0.0194 E-score

**Q.** Which binding signal does the source give for CACCGACA here?
**A.** 0.374 ± 0.0291 E-score

**Q.** With TCGGTGCA as the sequence, how does the binding signal read?
**A.** 0.232 ± 0.0114 E-score

**Q.** Which binding signal does the source give for ACACTGTA here?
**A.** 0.3506 ± 0.0019 E-score

**Q.** Which binding signal does the source give for CACCTAGG here?
**A.** 0.225 ± 0.0248 E-score

**Q.** Which binding signal does the source give for GGAGACAC here?
**A.** 0.397 ± 0.0125 E-score

**Q.** For GCACCAGA, which binding signal is on record?
**A.** 0.181 ± 0.0305 E-score

**Q.** GTGTCCGA was tested. Which binding signal did it give?
**A.** 0.413 ± 0.0127 E-score

**Q.** For ACTCCGGG, which binding signal is on record?
**A.** 0.2895 ± 0.00256 E-score

**Q.** Which binding signal does the source give for ACACGCCG here?
**A.** 0.404 ± 0.009 E-score

**Q.** How did the binding signal turn out when ACCCTCGG was run?
**A.** 0.2 ± 0.0194 E-score

**Q.** With ACACCTTA as the sequence, how does the binding signal read?
**A.** 0.456 ± 0.00729 E-score

**Q.** Which binding signal does the source give for CACCGAAA here?
**A.** 0.329 ± 0.00917 E-score

**Q.** With TGTCGACA as the sequence, how does the binding signal read?
**A.** 0.25 ± 0.0489 E-score

**Q.** How did the binding signal turn out when CACGCTCA was run?
**A.** 0.155 ± 0.038 E-score

**Q.** With ACCCTCGT as the sequence, how does the binding signal read?
**A.** 0.1905 ± 0.000806 E-score

**Q.** How did the binding signal turn out when ACAGTGTA was run?
**A.** 0.381 ± 0.0259 E-score

**Q.** Which binding signal does the source give for ACACGACA here?
**A.** 0.404 ± 0.00581 E-score

**Q.** How did the binding signal turn out when ACTCCGCA was run?
**A.** 0.225 ± 0.0283 E-score

**Q.** With ATGGCCGA as the sequence, how does the binding signal read?
**A.** 0.155 ± 0.00984 E-score

**Q.** With CACCATGC as the sequence, how does the binding signal read?
**A.** 0.297 ± 0.00858 E-score

**Q.** CGTAGCAC was tested. Which binding signal did it give?
**A.** 0.17194 ± 0.000163 E-score

**Q.** For AGCACCAG, which binding signal is on record?
**A.** 0.247 ± 0.0221 E-score

**Q.** With TGTCATAA as the sequence, how does the binding signal read?
**A.** 0.1985 ± 0.00132 E-score

**Q.** With AACACACA as the sequence, how does the binding signal read?
**A.** 0.262 ± 0.0517 E-score

**Q.** How did the binding signal turn out when GACACCAA was run?
**A.** 0.475 ± 0.00758 E-score

**Q.** With CACTGAGA as the sequence, how does the binding signal read?
**A.** 0.202 ± 0.0113 E-score

**Q.** Which binding signal does the source give for CGGTGCTA here?
**A.** 0.2 ± 0.00414 E-score
